From PubChem BioAssay AID567 (The Scripps Research Institute Molecular Screening Center, 2006)
The whole screen tested about 65,000 compounds, of which about 370 (0.57%) were called active.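 Rule for the calls: active = activation above the screen-wide mean activation plus 3 SD (cut at about 19% in these data); inactive = the rest.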 The list comes from a sample in which actives are over-represented; it also holds similar structures and randomly drawn compounds.

Target: 5-hydroxytryptamine receptor 1A (Homo sapiens) (UniProt P08908)
Sequence (P08908 whole entry, looked up): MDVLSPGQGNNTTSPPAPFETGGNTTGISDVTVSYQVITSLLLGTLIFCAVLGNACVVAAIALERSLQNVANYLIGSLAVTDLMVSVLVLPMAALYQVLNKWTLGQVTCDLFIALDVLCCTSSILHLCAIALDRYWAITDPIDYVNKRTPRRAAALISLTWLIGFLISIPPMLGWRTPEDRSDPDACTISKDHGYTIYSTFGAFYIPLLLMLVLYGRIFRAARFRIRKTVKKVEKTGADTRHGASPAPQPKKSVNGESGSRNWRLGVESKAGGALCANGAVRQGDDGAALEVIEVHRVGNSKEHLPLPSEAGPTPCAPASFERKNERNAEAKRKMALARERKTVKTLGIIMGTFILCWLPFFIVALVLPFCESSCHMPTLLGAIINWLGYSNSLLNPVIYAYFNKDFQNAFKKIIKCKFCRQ
Experiment: agonism at serotonin HTR1A receptor – cell-based, CHO, Ga15 NFAT-bla reporter, primary screen (AID 567);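 note: 0% = DMSO wells and 100% = 5-CT at EC100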
Settings: CHO 5-HT1a Ga15 NFAT-bla reporter, FRET ratio; at 10 µM; stronger effect = higher value

| Compound | activation |
| --- | --- |
| COC(=O)C(O)(c1ccc(NC(=O)c2ccco2)c(OC)c1)C(F)(F)F (stereo not given) | -0.22% (inactive) |
| CCOC(=O)C1CN(C)CCC1=O (stereo not given) | -3.2% (inactive) |
| CCc1cccc2c(C#N)cn(CC(=O)N3CCOCC3)c12 | 60.2% (active) |
| CN1CCN(Cc2ccccc2C(F)(F)F)CC1 | -1.3% (inactive) |
| Cc1ccc2c(c1)C1CN(C)CCC1N2C(=O)Cn1nnc(-c2ccccc2F)n1 (stereo not given) | 1.76% (inactive) |
| CC1(C)C(c2ccccc2)=NC(c2cccnc2)=[N+]1[O-] | 49.7% (active) |
| Cc1cccc(-n2c(C)nc3cc(C(=O)N4CCC5(CC4)OCCO5)ccc32)c1 | 27.3% (active) |
| O=C(c1cc(-c2ccncc2)nc2ccccc12)N1CCC2(CC1)OCCO2 | -2.03% (inactive) |
| CC(=O)N(C1=NCCCS1)c1ccccc1F | -0.07% (inactive) |
| O=C(c1cc2nc(-c3ccccc3)cc(-c3ccccc3)n2n1)N1CCC2(CC1)OCCO2 | 0.72% (inactive) |
| CC(=O)N1CN2CN(C(C)=O)CC(C(=O)c3ccc(Br)cc3)(C2)C1 | 0.98% (inactive) |
| COC(=O)C(c1ccccc1)N1CCCCCC1 (stereo not given) | 1.53% (inactive) |
| O=C(O)C1CSC(c2cccnc2)N1 (stereo not given) | -3.3% (inactive) |
| Cc1ccc(Cn2nnnc2CN2CCC(n3nnc4ccccc43)CC2)cc1 | -1.46% (inactive) |
| Fc1cccc(F)c1CN1CCN(Cc2c(F)cccc2F)CC1 | -2.86% (inactive) |
